Pf Dd2 growth: inhibitors of Plasmodium falciparum Dd2 growth; P. falciparum Dd2 growth, SYBR Green, 72 h; Potency, µM (highest dose often 28.9 µM), without a hit: top-dose activity, negative = inhibition, usual class: inhibitors; 4.3% of 120,000 active; active = well fitted inhibition curve with a large enough effect;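 also: plate controls were DMSO vehicle for no effect and reference drug for full effect; nearly all actives have a fitted effect of over 65% in size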
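Infected erythrocytes (Dd2, 0.3% parasitemia, 2.5% hematocrit final) are added to compound in RPMI-1640/Albumax II medium, grown 72 h at 37C in low oxygen, then lysed with saponin/Triton-X containing SYBR Green and read by fluorescence.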
Starred values were filed as active, the others as inactive; i = inactive; [ ] = another dose, or the depositor's remark. Many of the other results were omitted from the sample, so hits are more common in it than they were. Potency is read from the fitted curve at half-maximal effect.

SMILES	Pf Dd2 growth
COc1cc(OC)c(N(C)C(=O)c2cc3c(s2)-c2ccccc2OC3)cc1Cl	8.9µM*
CC(=O)NC1(C)CCN(Cc2ccc(-c3ccc4ccccc4c3)cc2)C1 (stereo unspecified)	10µM*
CN(CC1CCOCC1)S(=O)(=O)c1ccccc1	15%
O=C(CN1CC2CC(C1)[C@H]1CCCC(=O)N1C2)NCc1ccco1 (stereo partly specified)	2%
CC(C)OCCCNC(=O)C1Cn2cccc2C(=O)N1Cc1ccccc1 (stereo unspecified)	9%
CC(=O)NCC(=O)N1Cc2ccccc2CC2(CCCN2C)C1 (stereo unspecified)	22%
CS(=O)(=O)c1ccc(OC[C@H]2C[C@@H](NC(=O)C3CCCC3)[C@H](O)[C@@H]2O)cc1	-7%[44.1 µM]
O=C(c1ccc(CN2C(=O)NC3(CCS(=O)(=O)CC3)C2=O)cc1)N1CCOCC1	-13%
COc1cc2c(cc1OCc1ccccc1)N(C(=O)[C@@H]1CCCO1)CC21CCN(C)CC1	i
Clc1ccc(C2Cn3nnc(-c4nc(-c5cccc(Br)c5)no4)c3CO2)cc1 (stereo unspecified)	i
CCc1cnc(N2CCC3(CC2)C(=O)Nc2cc(OCc4ccccc4)c(OC)cc23)nc1	-14%
CC1=C[C@@H](CNC(=O)C2CC2)[C@H](C(C)C)C[C@H]1Cc1nc2ccncc2[nH]1	-19%[44.1 µM]
CCCCC(=O)N1c2ccccc2C(C)(c2ccccc2)CC1(C)C (stereo unspecified)	-20%
Cc1cccc2nc(C(=O)N(C)C3CCCN(CCc4ccccc4)C3)cn12 (stereo unspecified)	i
Cc1cn2nc(C(=O)N3CCC(NC(=O)c4ccccc4Cl)CC3)cc2c(=O)[nH]1	31%
CN1C(=O)CC[C@]2(C(=O)N3CCN(c4ccc(F)cc4)CC3)CCCC[C@@H]12	-3%
CN(C)c1ccc(CN2CCC3(Cc4ccccc4NC3=O)C2)cc1 (stereo unspecified)	10µM*
CC(C)C(=O)N1CCCN(S(=O)(=O)c2ccccc2)CCC(=O)NCC1	-14%
Cc1ccccc1Nc1c(-c2c[nH]c3ccccc23)nc2ccc(Cl)cn12	i
Cc1cc(C)n(CCC(=O)N[C@@H]2CCOC[C@H]2OCC2CCC2)c(=O)n1	-11%
O=C1CCCCC(C(=O)N2CCc3ccccc32)N1 (stereo unspecified)	7%
CN(C)S(=O)(=O)N1CCCN(S(=O)(=O)c2ccccc2)CCC(=O)NCC1	-2%
COc1ccc(-c2cc(C(=O)N3C[C@@H](CN(C)C)[C@@H](CO)C3)[nH]n2)cc1	4%
Cc1cc(C(=O)NCC2Cn3cccc3C(=O)N2Cc2ccccc2)n(C)n1 (stereo unspecified)	35%
Cc1noc(C)c1C(=O)N1Cc2ccccc2CC2(CCN(CC3CCNCC3)CC2)C1	17%
SMILES	Pf Dd2 growth
Cc1cc(N2CCCCC2)nc2ccc(NC(=O)/C=C/c3ccc(OC(C)C)cc3)cc12	10µM*
CCn1cc(CN2CCCCCCNC(=O)[C@@H]3CCC[C@@H]32)cn1	i
CCOC(=O)c1c(NC(=O)/C=C/c2ccc(OC)c(OC)c2)sc(C(C)=O)c1C	40%
N#Cc1ccc(C(=O)NCC(=O)N2CCCCCNC(=O)CC2c2ccccc2)cc1 (stereo unspecified)	29%
Cn1cccc1CN1CCC2(CC(c3cccc(C(F)(F)F)c3)=NO2)C1 (stereo unspecified)	8%
Cn1cnc(S(=O)(=O)N2CCCC(c3nc(-c4cnccn4)no3)CCNC(=O)CC2)c1 (stereo unspecified)	i
COCC(=O)N1CC[C@]2(O)CCN(C(=O)c3ccn(C)c3C)C[C@@H]2C1	13%
Cc1nc(-c2ccco2)cc([C@H]2CN3CC[C@H]2C[C@@H]3CNS(C)(=O)=O)n1	i
COc1ccccc1NC(=O)N1CCc2cc(OC)c(OC)cc2C1CNC(=O)CC(C)C (stereo unspecified)	i
O=C1Nc2ccc(-c3cccc(C(F)(F)F)c3)cc2C(=O)N2CCN(C(=O)NC3CCCCC3)C[C@H]12	i
COc1ccc(CN2Cc3[nH]cnc3C[C@H]2c2nc(-c3ccccn3)no2)cc1	-3%[44.1 µM]
CC(=O)NC1(C)CCN(Cc2ccc(-c3ccccc3Oc3ccccc3)cc2)C1 (stereo unspecified)	7.1µM*
c1csc(CN2Cc3[nH]cnc3C[C@H]2c2nc(-c3ccncc3)no2)c1	i
CN(C)CCN(C)Cc1cn(Cc2ccccc2)nc1-c1ccc2c(c1)OCO2	10µM*
CC(NC(=O)Cn1c(=O)oc2cc(S(=O)(=O)N3CCCCCC3)ccc21)c1ccccc1 (stereo unspecified)	17%
CN1C(=O)c2ccccc2Sc2ccc(NC(=O)COc3ccc(F)cc3)cc21	0%
c1ccc2c(c1)CCCN2CCCNc1ncncn1	-15%
Cc1ccc(C(=O)N2CCc3sc(C(=O)NCc4cccc(F)c4)cc3C2)cc1	i
CCCC(=O)N1CC2CC(C1)[C@H]1CCCC(=O)N1C2 (stereo partly specified)	-5%
COc1ccc(-c2c(C)c3ccc(O)c(CN4CCOCC4)c3oc2=O)cc1OC	-17%
CC(=O)N1CC2(CCCN(Cc3cccc(C(N)=O)c3)C2)Cc2ccccc21 (stereo unspecified)	-4%
COCc1noc([C@@H]2CC(F)(F)CN2C(=O)c2cc(C)[nH]n2)n1	-1%
NC(=O)CN1C(=O)[C@@H]2CN(C(=O)CC3(CC(=O)O)CCCC3)CCN2C1=O	-14%[44.1 µM]
CN(Cc1cccc(C(F)(F)F)c1)C(=O)Cc1ccc(F)cc1	i
CCOc1ccc(CC(=O)N2CCc3cc(OC)c(OC)cc3C2COc2ccc3c(C)cc(=O)oc3c2)cc1 (stereo unspecified)	4µM*
SMILES	Pf Dd2 growth
COc1ccc(-c2noc(N3CCN(c4ccc(C)cc4)C(C)C3)n2)cc1OC (stereo unspecified)	1.6µM*
C=CCOC(=O)C1=C(C)N=C2SC=C(CC(=O)N3CCCC3)N2C1c1cccc(OC)c1OC (stereo unspecified)	5µM*
Cc1cc(N2CCCCC2)nc2ccc(NC(=O)c3ccc(F)cc3)cc12	i
NCCc1ccc(CN2CCC(Oc3ncccn3)CC2)cc1	-8%
O=C(c1ccc(C(F)(F)F)cc1)N1CC(Oc2ccc(F)c(F)c2)C1	31%
Cc1cc(CN2CCN(c3cccc(C)c3C)CC2)cs1	-20%
Cc1cnc(CCNC(=O)c2n[nH]c(=O)c3ccccc23)n1C1CCCCC1	7.9µM*
COc1ncccc1C(=O)N1C[C@@H](CN2CCCCC2)[C@@H](CO)C1	-9%
CCCNC(=O)c1nnn2cc(C)[nH]c(=O)c12	61%
Fc1cccc(-c2[nH]ncc2CN2CCN(c3cccnc3)CC2)c1	-19%
COCCc1nn2c(=O)cc(COC(=O)C(c3ccccc3)c3ccccc3)nc2s1	1.3µM*
COc1ccc(Cn2c(C(=O)O)c(CNCc3ccccc3F)c3ccc(OC)cc32)cc1	8.9µM*
CC1=C[C@@H](CNS(=O)(=O)c2cccc(C#N)c2)[C@H](C(C)C)C[C@H]1CC(=O)NCc1cccnc1	-4%
CCCN1CCC2(CCN(C(=O)c3ccccc3)CC2)Oc2ccccc21	i
Cc1ccc(C(=O)N2C[C@H](c3nc(-c4cccnc4)no3)[C@@H](C)C2)c(C)c1	i
Cc1ccccc1Nc1c(-c2cccs2)nc2cccc(C)n12	-2%
COCCC(=O)NC[C@@H]1C=C(C)[C@H](CC(=O)N(C)Cc2cccnc2)C[C@H]1C(C)C	3%[44.1 µM]
CC1CCN(S(=O)(=O)c2ccc3c(c2)oc(=O)n3CC(=O)O)CC1	22%
CCOC(=O)c1ccccc1Nc1cc(C)nc2nc(-c3ccco3)nn12	10µM*
Cc1ccc(C)c(CN2CCn3nnc(-c4nc(-c5ccsc5)no4)c3C2=O)c1	i
O=C(C1CC1)N1CCC2(CC1)CC(N1CCN(c3ccccn3)CC1)CCO2 (stereo unspecified)	-22%
CCNC(=O)N[C@H]1CC[C@]2(C)CCC([C@H](C)C(=O)NC3CC3)[C@H](O)[C@H]2[C@@H]1C (stereo partly specified)	5%[44.1 µM]

Bioassay records as filed in PubChem BioAssay.
